The panel holds about 83,000 compounds, 20% with a hit somewhere; the sample as a whole holds those more often.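 For each line, cells grew in 96-well plates with the test compound present at a single concentration for 48 hours.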 Unmarked numbers belong to inactive results. The source made the active and inactive calls. How the source made its calls: active means growth percent below 10; inactive means the rest.
Experiments:
Experiment in all cases: NCI-60 one-dose screen, 48 h (100 = growth as untreated, 0 = no growth, -100 = all killed)
Settings in all cases: 10 µM unless noted
[1] = system: NCI-H23 lung
[2] = system: NCI-H226 lung
[3] = system: NCI-H322M lung
[4] = system: HOP-62 NSCLC
[5] = system: NCI-H460 lung
[6] = system: HOP-92 NSCLC
[7] = system: A549/ATCC NSCLC
[8] = system: 786-0 renal
[9] = system: NCI-H522 lung
[10] = system: COLO 205 colon

| Compound | growth [1] | growth [2] | growth [3] | growth [4] | growth [5] | growth [6] | growth [7] | growth [8] | growth [9] | growth [10] |
| --- | --- | --- | --- | --- | --- | --- | --- | --- | --- | --- |
| CCNCCNc1cc(-c2ccc(Cl)cc2)c(C#N)c2nc3ccccc3n12 | 44.7% | 56% | 2.72% (active) | 1.55% (active) | -55.1% (active) | 53.9% | 6.12% (active) | -57.9% (active) | – | – |
| NC(N)=N/N=C(/c1ccccc1)c1ccc(N)cc1 | 101% | 89.6% | 91.2% | 100% | 110% | 92.8% | 99.5% | 105% | – | – |
| COc1ccc(OC)c(Nc2nc3nonc3nc2Nc2cccc(Br)c2)c1 | 6.27% (active) | 13.4% | 5.13% (active) | 8.04% (active) | 0.718% (active) | -25.5% (active) | – | 22.1% | -13% (active) | -79.3% (active) |
| CC(c1ccc(-n2cccn2)cc1)c1cnc(N2CCc3ccc(C(N)=O)cc3C2)s1 (configuration not stated) | 59% | 43.6% | 86.8% | 82.2% | 74.5% | 71% | 65.8% | 65.8% | – | – |
| Cc1c2c(cn1Cc1ccccc1)CCc1cn(C)nc1-2 | 63.7% | 95.3% | 107% | 92.1% | 93.3% | 40% | 89.8% | 81.8% | – | – |
| N#C/C(=C\c1ccc(Br)cc1)n1nnc2ccccc21 | 13.5% | -23.9% (active) | -12.2% (active) | 17.9% | -23.2% (active) | -15% (active) | 18.1% | 5.88% (active) | – | – |
| CC(=O)Nc1nccs1 | 95% | 100% | 88.2% | 95.6% | 98.8% | 89.1% | 99.3% | 107% | – | – |
| C=C(C)[C@@H]1CC[C@@]2(C(=O)O)CC[C@]3(C)C(CCC4[C@@]5(C)CCC(OS(=O)(=O)c6ccccc6)C(C)(C)C5CC[C@]43C)C12 (some centres not stated) | 37.2% | 69.2% | 73.6% | 57.4% | 42.3% | 51% | 17.8% | 56.5% | – | – |
| O=c1oc2ccc(Cl)cc2cc1-c1cs/c(=N/N=C\c2ccc(Cl)cc2)n1/N=C/c1ccc(Cl)cc1 | 99.7% | 102% | 97.9% | 109% | 105% | 98% | – | 97.9% | 75.2% | 109% |
| N#C/C(=C\c1ccc2c(c1)OCO2)n1nnc2ccccc21 | 10.9% | 8.93% (active) | 9.39% (active) | 28.7% | 0.341% (active) | -2.71% (active) | 17.1% | 6.58% (active) | – | – |
| C=C1C(=O)O[C@H]2[C@H]1CC/C(C(=O)NCCCCCCCCNC(=O)/C1=C/CC[C@@]3(C)O[C@H]3[C@H]3OC(=O)C(=C)[C@@H]3CC1)=C\CC[C@@]1(C)O[C@@H]21 | 92.3% | 88.7% | 94.9% | 109% | 110% | 4.35% (active) | 82.9% | 85.1% | – | – |
| O=C1N(c2ccccc2)C(=S)N[C@]12[C@H](c1ccccc1)C1CCCN1[C@]21C(=O)NC2C=CC(Cl)=C[C@H]21 (some centres not stated) | 96.2% | 82.5% | 99.2% | 91.5% | 102% | 56.7% | 75.4% | 97% | – | – |
| COc1cc2cc(Oc3ccc(NC(=O)Nc4cc(C(F)(F)F)cc(C(F)(F)F)c4)cc3)c(C)nc2cc1OCCN1CCCCC1 | -73.3% (active) | 22.1% | -87.1% (active) | -50% (active) | -78% (active) | 42.2% | -64.9% (active) | -83.6% (active) | – | – |
| CCC(O)(C(c1ccccc1)c1ccccn1)C(c1ccccc1)c1ccccn1 (configuration not stated) | 110% | 104% | 98.6% | 106% | 110% | 109% | 104% | 105% | – | – |
| O=[N+]([O-])c1cccc(/C=C/c2ccccn2)c1 | 76.1% | 74.9% | 134% | 73.2% | 91% | 34.7% | 73.5% | 53.3% | – | 105% |
| CCOC(=O)Cc1csc2nc(-c3ccccc3)nn12 | 97.9% | 101% | 125% | 103% | 108% | 79.1% | 105% | 92% | – | – |
| Cc1[nH]c(-c2nc3ccccc3[nH]2)c(C)c1C(=O)N1CCOCC1 | 88.5% | 91.4% | 94.6% | 105% | 101% | 91.1% | 101% | 102% | – | – |
| COc1ccc(Oc2nc(Nc3ccc(N4CCOCC4)nc3)ncc2NC(=O)c2cc(OC)cc(OC)c2)cc1 | 97.9% | 65% | 88% | 82.6% | 82.3% | 82.8% | 84.6% | 67.4% | – | – |
